The record followed here is PubChem BioAssay.

Test [1] is described as follows: yeast TOR pathway RPL19A-GFP modulators, primary screen, cell-based, S. cerevisiae, multiplex flow cytometry (AID 1862; in the data active = percent of DMSO control GFP below about 86%;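 also: lower values mimic rapamycin by blocking the RPL19A rise seen in DMSO cells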). The note with it: S. cerevisiae RPL19A-GFP strain, flow cytometry fluorescence, 3 h; at 10 µM; stronger effect = lower value. On the technique in general: In flow cytometry, cells or beads pass a laser one at a time.
Test [2] is described as follows: modulators of MEP2-GFP levels in yeast, primary screen, S. cerevisiae, multiplex flow cytometry (AID 1867;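 active = GFP response, as percent of the DMSO control, above the screen-wide mean plus 3 SD, about 139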;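 also: median GFP channel fluorescence of barcode-gated MEP2-GFP cells measured by flow cytometry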). The note with it: S. cerevisiae MEP2-GFP strain, 3 h, at 10 µM, stronger effect = higher value, 100% means same as DMSO wells.
Test [3] can be described thus: modulators of CIT2-GFP expression in yeast, primary screen, S. cerevisiae, GFP fusion, multiplex flow cytometry (AID 1870;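 active = percent response above a set limit, the screen-wide mean plus 3 SD, cut at about 130% in these data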;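 also: barcoded CIT2-GFP strain pooled with four other GFP strains with rapamycin as positive control; median GFP fluorescence per well over plate mean of DMSO wells so 100% = DMSO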). The note with it: 3 h, at 10 µM, stronger effect = higher value.
Test [4] is described as follows: modulators of LAP4-GFP expression in yeast, primary screen, S. cerevisiae, multiplex flow cytometry (AID 1873;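 active = GFP signal, as percent of the solvent control, above the screen mean plus 3 SD, about 149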). The note with it: 3 h, at 10 µM, stronger effect = higher value.
The nature of test [5]: modulators of AGP1-GFP expression in yeast TOR pathway, primary screen, cell-based, multiplex flow cytometry, S. cerevisiae (AID 1887;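 active = GFP signal above the screen-wide mean plus 3 SD, that is over about 124.5% of the solvent control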;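 also: AGP1-GFP fusion strain of S. cerevisiae within a five-strain barcoded multiplex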). The note with it: 3 h, at 10 µM, stronger effect = higher value.
Test [6] is described as follows: inhibitors of CD8+ T cell-vesicle binding, pilot screen, LFA-1/ICAM-1 modulator project, MLPCN validation set, flow cytometry (AID 2523;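 active = response below a set limit, under 55% cells CD8-positive and vesicle-bound, and CD8 cells' 90th-percentile brightness under 279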;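 as to vesicle binding response: mean PE anti-B7-1 fluorescence of CD8+ cells relative to row control; 100% = QL9-loaded vesicles with DMSO vehicle in the same plate row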). The note with it: 2C mouse CD8+ T cells, at 7 µM, stronger effect = lower value; double positive events: measured here: CD8+/vesicle+ event percentage.
Test [7] addresses Integrin beta-1 (Homo sapiens) + Integrin alpha-4 (Homo sapiens) (UniProt P13612+P05556). The test is described as follows: inhibition of HUTS-21 binding to VLA-4, pilot screen, VLA-4 allosteric modulator project, U937 cells, HUTS-21 mAb, flow cytometry, validation set (AID 2674;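 active = inhibition above 50%, about 3 SD of the validation set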;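 also: antibody binding induced by the VLA-4 ligand LDV present at three times its Kd; 0% = LDV ligand with antibody and no compound and 100% = antibody without LDV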). The following applies: HUTS-21 LIBS mAb binding, at 6.7 µM, stronger effect = higher value, binding induced by LDV ligand.

Test [8] in a line: superoxide lowering in aged yeast cells, pilot screen, validation compound set (AID 2706;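 active = superoxide response below 65% of plate, a cut near 3 SD across the whole screen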;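 also: yeast exposed to compound for one week at 30 degrees C before staining; 100% = mean of all compound wells on the same plate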). The following applies: S. cerevisiae aging, superoxide DHE fluorescence; at 10 µM; stronger effect = lower value.
Test [9] has as its target Beta-adrenergic receptor kinase 1 (Homo sapiens) (UniProt P25098). Description: GRK2 binders displacing RNA aptamer, biochemical, validation, human GRK2, bead flow cytometry (AID 488806;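 active = aptamer binding inhibition above 30%, about 3 SD of noise from non-fluorescent compounds; inactive = inhibition at or below 30%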). The note with it: bead-bound GRK2, FAM-aptamer displacement, at 10 µM, stronger effect = higher value.
Test [10] concerns the target Beta-2 adrenergic receptor (Homo sapiens) (UniProt P07550). The test is described as follows: beta2AR agonists driving receptor internalization, pilot screen, cell-based, FAP fluorogen, flow cytometry, validation set (AID 504459;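 active = percent response above 42, roughly 3 SD of non-fluorescent test compounds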;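 also: agonist-driven loss of surface beta2AR via internalization measured by FAP dye flow cytometry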). The note with it: Am2.2-beta2AR cells, FAP surface receptor flow cytometry; at 10 µM; stronger effect = higher value.
Test [11] deals with AP-2 complex subunit beta (Homo sapiens) (UniProt P63010). The test is described as follows: inhibitors of arrestin peptide binding to AP2, pilot screen, biochemical, validation set, GST-AP2 beads, flow cytometry (AID 504541;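 active = inhibition above 54%, about 3 SD of non-fluorescent compounds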;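 also: AP2 carries R879A mutation and is captured from E. coli lysate; bead-bound FITC arrestin peptide fluorescence measuring arrestin peptide binding to AP2; 0% = DMSO wells and 100% = excess unlabeled arrestin peptide control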). The following applies: FITC arrestin peptide, at 10 µM, stronger effect = higher value, AP2 beta2 appendage fragment, R879A mutant.
Test [12] can be described thus: yeast V-ATPase proton transport modulators, S. cerevisiae, pHLuorin, HTS validation (AID 504600; in the data active = response above about 15%;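 also: plate controls were DMSO for no effect and reference compound for full effect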). The note with it: S. cerevisiae pHLuorin cytosolic pH, at 10 µM, stronger effect = higher value.
Test [13] relates to anti-desmoglein-3 scFv antibody binding to human DSG3. The test is described as follows: inhibitors of anti-DSG3 scFv binding to DSG3, pilot screen, biochemical, validation compound set, bead-based, flow cytometry (AID 588368).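 Also: signal is the median channel fluorescence of bead-bound GFP antibody.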 The note with it: Protein G beads, DSG3-Fc, scFv-GFP binding, at 10 µM, stronger effect = lower value.
Test [14] is described as follows: inhibitors of fungal efflux pumps CDR1, CDR2, MDR1, pilot screen, validation compound set, multiplex, phenotypic (AID 588506;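 active = efflux inhibition above 0.42, the validation set average plus 4 SD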;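 also: Nile Red retained in cells so higher fluorescence means more efflux inhibition; 0 = negative control wells and 1 = enniatin B 25 µM full block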). The note with it: S. cerevisiae pump-expressing triplex, Nile Red efflux flow cytometry; at 10 µM; stronger effect = higher value; the pumps come from Candida albicans.
The target in test [15] is ATP-binding cassette sub-family B member 6 (Homo sapiens) (UniProt Q9NP58). Description: ABCB6 transporter inhibitors, pilot screen, K562-ABCB6 cells, flow cytometry, validation set (AID 588550;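 active = inhibition above the screen-wide mean plus 3 SD, about 51%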;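 also: 0% = DMSO wells and 100% = benzethonium chloride 70 µM positive control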). The note with it: K562-ABCB6 porphyrin accumulation, 1 h, at 10 µM, stronger effect = higher value.
Test [16] can be described thus: promoters of myeloid differentiation in arrested cells, primary screen, cell-based, GFP/MAC1 double positive, flow cytometry, validation set (AID 588685;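 active = differentiation response of at least 50%, scaled between solvent and reference control, from cells with both markers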;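 also: compound exposure lasts four days before antibody staining and flow analysis; 0% = DMSO wells and 100% = 5 µM fulvestrant positive control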). The note with it: ER-HoxA9 marrow cells, stronger effect = higher value, normalized: vehicle 0, fulvestrant 100.

Records with an inconclusive call do not appear. Calls of active or inactive are those of the source.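 The calls were made as follows, unless noted: active = binding below the plate cutoff, the plate median minus 3 SD, with a reading above zero; inconclusive = below the plate cutoff but reading exactly zero; inactive = the rest.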

As a reminder, the inhibition is the drop in the measured response relative to a control, in per cent.

Chain of AP-2 complex subunit beta (Homo sapiens) (P63010 whole entry, looked up, the tested form may be a part, one chain of several): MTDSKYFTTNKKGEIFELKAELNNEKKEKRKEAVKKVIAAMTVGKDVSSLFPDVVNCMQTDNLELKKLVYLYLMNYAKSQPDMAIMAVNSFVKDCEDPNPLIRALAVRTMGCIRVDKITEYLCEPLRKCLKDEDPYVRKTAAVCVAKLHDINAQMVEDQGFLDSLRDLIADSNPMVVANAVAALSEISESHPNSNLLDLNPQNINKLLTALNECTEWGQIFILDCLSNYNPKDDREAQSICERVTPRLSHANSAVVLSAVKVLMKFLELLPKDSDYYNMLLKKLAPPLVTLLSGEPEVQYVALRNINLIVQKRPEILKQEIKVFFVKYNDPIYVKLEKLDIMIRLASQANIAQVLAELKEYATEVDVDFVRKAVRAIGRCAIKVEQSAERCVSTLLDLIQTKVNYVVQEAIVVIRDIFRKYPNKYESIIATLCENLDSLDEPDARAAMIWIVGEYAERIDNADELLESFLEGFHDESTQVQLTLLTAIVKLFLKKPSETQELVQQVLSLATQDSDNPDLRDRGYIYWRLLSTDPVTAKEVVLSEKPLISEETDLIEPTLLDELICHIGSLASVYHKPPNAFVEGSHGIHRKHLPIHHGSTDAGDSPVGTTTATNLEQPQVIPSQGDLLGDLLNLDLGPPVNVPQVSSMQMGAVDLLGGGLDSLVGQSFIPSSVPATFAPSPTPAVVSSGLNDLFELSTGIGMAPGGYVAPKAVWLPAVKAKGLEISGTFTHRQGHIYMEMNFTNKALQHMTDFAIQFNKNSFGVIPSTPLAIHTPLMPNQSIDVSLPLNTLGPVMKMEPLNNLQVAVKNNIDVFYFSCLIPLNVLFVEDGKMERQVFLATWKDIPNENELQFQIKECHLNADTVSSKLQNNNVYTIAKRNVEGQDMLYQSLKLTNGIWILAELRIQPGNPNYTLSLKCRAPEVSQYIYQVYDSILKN
Chain of Beta-2 adrenergic receptor (Homo sapiens) (P07550 whole entry, looked up): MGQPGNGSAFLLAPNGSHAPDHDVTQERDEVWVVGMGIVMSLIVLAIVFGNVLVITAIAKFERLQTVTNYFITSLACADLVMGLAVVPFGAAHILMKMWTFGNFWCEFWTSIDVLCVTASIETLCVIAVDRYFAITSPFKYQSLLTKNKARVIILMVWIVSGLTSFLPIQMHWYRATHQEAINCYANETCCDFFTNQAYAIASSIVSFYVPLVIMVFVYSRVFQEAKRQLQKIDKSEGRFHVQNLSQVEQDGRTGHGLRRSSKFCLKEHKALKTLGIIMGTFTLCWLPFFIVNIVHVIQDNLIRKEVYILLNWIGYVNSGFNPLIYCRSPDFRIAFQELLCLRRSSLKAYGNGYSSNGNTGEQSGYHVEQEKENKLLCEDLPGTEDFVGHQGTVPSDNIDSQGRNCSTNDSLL
Chain of Beta-adrenergic receptor kinase 1 (Homo sapiens) (P25098 whole entry, looked up): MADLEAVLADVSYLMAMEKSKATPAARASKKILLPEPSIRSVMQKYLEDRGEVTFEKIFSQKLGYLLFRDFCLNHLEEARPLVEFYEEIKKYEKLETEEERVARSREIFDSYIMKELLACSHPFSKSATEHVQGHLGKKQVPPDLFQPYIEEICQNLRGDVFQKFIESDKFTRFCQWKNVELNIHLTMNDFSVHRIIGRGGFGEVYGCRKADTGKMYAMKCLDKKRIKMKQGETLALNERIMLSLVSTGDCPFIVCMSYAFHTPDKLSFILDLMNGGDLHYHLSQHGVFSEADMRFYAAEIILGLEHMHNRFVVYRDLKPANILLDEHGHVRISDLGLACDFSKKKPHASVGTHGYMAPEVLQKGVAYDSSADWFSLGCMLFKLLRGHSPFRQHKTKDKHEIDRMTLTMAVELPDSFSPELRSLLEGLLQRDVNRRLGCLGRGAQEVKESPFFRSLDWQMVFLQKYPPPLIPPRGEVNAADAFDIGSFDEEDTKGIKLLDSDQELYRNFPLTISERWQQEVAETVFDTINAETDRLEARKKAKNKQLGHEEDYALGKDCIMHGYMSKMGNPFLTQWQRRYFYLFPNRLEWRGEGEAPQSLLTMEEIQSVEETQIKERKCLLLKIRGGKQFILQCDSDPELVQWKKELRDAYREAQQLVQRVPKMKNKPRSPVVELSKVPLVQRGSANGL
Chain of Integrin beta-1 (Homo sapiens) + Integrin alpha-4 (Homo sapiens) (P05556 whole entry, looked up): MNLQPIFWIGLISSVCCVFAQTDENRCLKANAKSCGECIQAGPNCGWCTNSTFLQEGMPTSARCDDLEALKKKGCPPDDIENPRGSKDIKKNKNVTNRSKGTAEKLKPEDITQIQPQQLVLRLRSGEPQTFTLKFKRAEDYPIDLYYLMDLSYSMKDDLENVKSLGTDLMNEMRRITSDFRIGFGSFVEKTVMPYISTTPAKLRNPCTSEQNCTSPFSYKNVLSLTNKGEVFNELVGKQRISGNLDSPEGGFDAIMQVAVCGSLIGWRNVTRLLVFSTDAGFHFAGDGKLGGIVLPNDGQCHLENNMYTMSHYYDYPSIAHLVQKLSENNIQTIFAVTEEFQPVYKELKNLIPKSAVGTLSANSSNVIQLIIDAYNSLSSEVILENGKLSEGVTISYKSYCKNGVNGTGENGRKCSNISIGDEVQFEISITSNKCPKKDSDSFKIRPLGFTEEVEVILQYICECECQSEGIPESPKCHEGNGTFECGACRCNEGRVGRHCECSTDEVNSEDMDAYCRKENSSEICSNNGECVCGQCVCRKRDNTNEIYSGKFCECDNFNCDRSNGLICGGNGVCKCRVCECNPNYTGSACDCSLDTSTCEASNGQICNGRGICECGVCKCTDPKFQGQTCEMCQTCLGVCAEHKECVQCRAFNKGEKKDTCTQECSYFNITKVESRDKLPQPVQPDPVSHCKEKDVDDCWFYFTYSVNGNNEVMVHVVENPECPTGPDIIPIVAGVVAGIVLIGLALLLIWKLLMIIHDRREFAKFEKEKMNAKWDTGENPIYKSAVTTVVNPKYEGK
Chain of Integrin beta-1 (Homo sapiens) + Integrin alpha-4 (Homo sapiens) (P13612 whole entry, looked up): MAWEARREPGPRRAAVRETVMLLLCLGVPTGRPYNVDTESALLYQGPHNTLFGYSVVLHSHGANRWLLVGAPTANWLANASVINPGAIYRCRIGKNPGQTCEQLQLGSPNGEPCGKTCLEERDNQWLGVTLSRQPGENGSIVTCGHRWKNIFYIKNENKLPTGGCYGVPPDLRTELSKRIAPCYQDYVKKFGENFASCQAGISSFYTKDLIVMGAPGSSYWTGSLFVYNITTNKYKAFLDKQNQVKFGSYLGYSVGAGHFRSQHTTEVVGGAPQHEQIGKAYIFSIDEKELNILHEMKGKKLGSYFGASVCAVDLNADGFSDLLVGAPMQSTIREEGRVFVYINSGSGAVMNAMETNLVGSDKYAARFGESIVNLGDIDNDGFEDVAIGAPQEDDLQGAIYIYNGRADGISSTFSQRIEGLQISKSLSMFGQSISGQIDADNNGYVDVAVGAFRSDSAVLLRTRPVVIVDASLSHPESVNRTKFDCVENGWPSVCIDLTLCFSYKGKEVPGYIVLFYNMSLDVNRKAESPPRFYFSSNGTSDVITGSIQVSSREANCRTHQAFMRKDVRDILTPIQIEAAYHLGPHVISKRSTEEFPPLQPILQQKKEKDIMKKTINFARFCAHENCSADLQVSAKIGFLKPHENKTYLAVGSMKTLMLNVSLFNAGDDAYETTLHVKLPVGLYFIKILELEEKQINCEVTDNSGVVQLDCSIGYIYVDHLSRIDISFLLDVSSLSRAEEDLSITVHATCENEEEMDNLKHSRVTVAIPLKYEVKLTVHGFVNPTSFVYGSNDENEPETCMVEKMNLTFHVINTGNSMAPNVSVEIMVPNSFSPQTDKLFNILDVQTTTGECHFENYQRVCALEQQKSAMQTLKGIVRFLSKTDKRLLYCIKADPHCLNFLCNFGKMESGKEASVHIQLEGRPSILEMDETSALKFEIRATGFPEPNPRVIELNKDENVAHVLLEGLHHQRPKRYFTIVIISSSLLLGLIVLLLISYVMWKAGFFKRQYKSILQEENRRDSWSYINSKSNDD
Chain of ATP-binding cassette sub-family B member 6 (Homo sapiens) (Q9NP58 whole entry, looked up): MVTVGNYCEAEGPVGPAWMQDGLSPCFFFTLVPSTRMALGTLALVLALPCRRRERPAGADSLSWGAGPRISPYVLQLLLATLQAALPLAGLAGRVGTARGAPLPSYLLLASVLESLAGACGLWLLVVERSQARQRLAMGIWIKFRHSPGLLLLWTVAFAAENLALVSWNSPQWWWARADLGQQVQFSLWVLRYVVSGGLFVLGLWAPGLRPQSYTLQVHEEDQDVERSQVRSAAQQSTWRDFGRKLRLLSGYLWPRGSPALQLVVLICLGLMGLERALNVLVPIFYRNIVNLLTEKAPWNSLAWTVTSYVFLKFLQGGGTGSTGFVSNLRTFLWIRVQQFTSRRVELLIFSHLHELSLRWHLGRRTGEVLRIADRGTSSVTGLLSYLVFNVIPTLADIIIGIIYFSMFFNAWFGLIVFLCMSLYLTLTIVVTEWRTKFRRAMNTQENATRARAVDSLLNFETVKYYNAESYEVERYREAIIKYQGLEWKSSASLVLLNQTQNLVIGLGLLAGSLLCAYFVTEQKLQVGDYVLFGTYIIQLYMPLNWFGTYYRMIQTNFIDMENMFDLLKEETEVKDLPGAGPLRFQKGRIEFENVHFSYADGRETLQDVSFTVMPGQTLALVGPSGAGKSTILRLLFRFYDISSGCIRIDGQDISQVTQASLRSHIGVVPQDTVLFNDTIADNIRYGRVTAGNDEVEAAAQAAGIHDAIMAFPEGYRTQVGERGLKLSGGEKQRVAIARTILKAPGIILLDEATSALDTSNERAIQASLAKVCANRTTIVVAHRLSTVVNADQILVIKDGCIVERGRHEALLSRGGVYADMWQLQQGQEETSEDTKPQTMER

`Cc1ccc(S(=O)(=O)n2ccnc2)cc1C`: the percent of DMSO control GFP in test [1] is 98.4% (inactive). Besides, the GFP response vs DMSO in [2] is 112% (inactive); in test [4] it was 108% (inactive). The percent response of DMSO control in test [3] is 99.6% (inactive). Besides, in test [5], the GFP response, % of DMSO was 121% (inactive). The same compound came in with a double positive events in test [6] of 60.3%. In addition, in [6], the vesicle binding response is 160% (inactive). The figures for the inhibition in test [7], in test [11] and in [15] were 6.55% (inactive), -13.3% (inactive) and 3% (inactive), respectively. Also, the superoxide response (% of plate) in test [8] is 95.2% (inactive). Further, in test [9], the aptamer binding inhibition was 1% (inactive). Further, the response is -20.5% (inactive) in [10] and 1.99% (inactive) in test [12]. Further, the binding (% of control) in test [13] is 102% (inactive). In addition, the efflux inhibition (fraction of control) in test [14] is -0.09 (inactive). In addition, the differentiation response in test [16] was -2.03% (inactive).
As to `COc1ccccc1OS(=O)(=O)c1ccc(NC(C)=O)cc1`, in [1], the percent of DMSO control GFP was 87.1% (inactive). For the same compound, the GFP response vs DMSO is 123% (inactive) in [2] and 82.5% (inactive) in [4]. Further, the percent response of DMSO control in test [3] is 101% (inactive). In addition, the GFP response, % of DMSO in test [5] is 103% (inactive). Also, in test [6], the double positive events worked out at 57.8%. Further, in test [6], the vesicle binding response was 65.7% (inactive). For the same compound, the values for the inhibition in [7], in test [11] and in test [15] were 10.3% (inactive), -11.8% (inactive) and 4% (inactive), respectively. In addition, the superoxide response (% of plate) in test [8] was 97% (inactive). The aptamer binding inhibition in [9] was 2% (inactive). Also, the response in test [10] was -16.4% (inactive); in [12], -0.65% (inactive). The binding (% of control) in [13] is 101% (inactive). In addition, in [14], the efflux inhibition (fraction of control) is -0.35 (inactive). The differentiation response in test [16] is -4.09% (inactive).
Regarding `O=C(NCCC(c1ccccc1)c1ccco1)c1cccs1` (stereo not given), in test [1], the percent of DMSO control GFP was 97.6% (inactive). Also, the GFP response vs DMSO in test [2] is 105% (inactive); in [4], 127% (inactive). The percent response of DMSO control in test [3] is 91% (inactive). Also, the GFP response, % of DMSO in [5] was 96.5% (inactive). Besides, the double positive events in test [6] was determined as 57.6%. In addition, the vesicle binding response in [6] was 230% (inactive). In addition, the values for the inhibition in [7], in test [11] and in test [15] were -5.89% (inactive), -6.88% (inactive) and 11% (inactive), respectively. Further, in [8], the superoxide response (% of plate) was 105% (inactive). Further, in test [9], the aptamer binding inhibition is 0% (inactive). In addition, the response in [10] is -13.3% (inactive); in test [12], 2.49% (inactive). In [13], the binding (% of control) was 99.7% (inactive). Further, the efflux inhibition (fraction of control) in test [14] was -0.21 (inactive). In addition, the differentiation response in [16] is -5.6% (inactive).
For `O=C1CC[C@@H](CN(Cc2ccccc2)Cc2cn[nH]c2-c2cc3ccccc3o2)N1`, in [1], the percent of DMSO control GFP is 101% (inactive). The GFP response vs DMSO in [2] is 108% (inactive); in test [4], 110% (inactive). Besides, the percent response of DMSO control in test [3] was 99.6% (inactive). In addition, in test [5], the GFP response, % of DMSO was 114% (inactive). For the same compound, in test [6], the double positive events is 63.1%. Moreover, in test [6], the vesicle binding response is 198% (inactive). The inhibition in test [7] was -4.52% (inactive); in test [11], 2.07% (inactive); in test [15], 1% (inactive). In addition, the superoxide response (% of plate) in [8] was 93.3% (inactive). Also, the aptamer binding inhibition in [9] was 5% (inactive). The response was 40.3% (inactive) in test [10] and 3.87% (inactive) in test [12]. Besides, the binding (% of control) in test [13] was 101% (inactive). Also, the efflux inhibition (fraction of control) in [14] was 0.38 (inactive). The differentiation response in test [16] is -7.94% (inactive).
As for `O=C(OCCNC(=O)c1ccc2ccccc2n1)c1ccc(F)cc1`, in [1], the percent of DMSO control GFP was 103% (inactive). Further, the GFP response vs DMSO is 110% (inactive) in test [2] and 87.4% (inactive) in test [4]. For the same compound, in [3], the percent response of DMSO control was 97.8% (inactive). Further, the GFP response, % of DMSO in test [5] was 88.9% (inactive). For the same compound, the double positive events in test [6] was 58.4%. Moreover, the vesicle binding response in test [6] was 241% (inactive). In addition, the figures for the inhibition in [7], in test [11] and in [15] were 2.66% (inactive), 2.3% (inactive) and 0% (inactive), respectively. The superoxide response (% of plate) in [8] is 114% (inactive). Also, the aptamer binding inhibition in [9] is 0% (inactive). Further, the response in test [10] was 4.51% (inactive); in test [12], 1.13% (inactive). The binding (% of control) in test [13] was 99.2% (inactive). For the same compound, the efflux inhibition (fraction of control) in [14] is -0.04 (inactive). Besides, the differentiation response in test [16] was 8.06% (inactive).
